Compound activity deposited in PubChem BioAssay by several laboratories.
A selection: hits, their analogues and other compounds. The true share with any hit is near 1.5%.
eIF4E-4G inh: blocks eIF4E binding to eIF4G; P63073+Q04637; TR-FRET eIF4E-eIF4GI(517-606) binding, 2 h; inhibition, % at 21.7 µM; 0.37% of 220,000 active; AID 782;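 active = inhibition above about 30%, limit read from the data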
MLLE-PAM2 inh: inhibitors of microRNA-mediated deadenylation, human PABP1 MLLE binding | AID 588489 | 0.36% of 360,000 active | GST-MLLE / FITC-PAM2 fluorescence polarization | P11940 | inhibition, % at 20 µM; in the data active = inhibition above about 35%, passing the limit was not always enough
eIF4H FP inh: inhibitors of RNA binding by human eIF4H; inhibition, % at 35 µM; 0.94% of 290,000 active; Q15056; eIF4H fluorescence polarization binding assay;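 note: calls also rest on retests at 20 µM and on dose response follow-up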
PABP polyA inh: PABP-poly(A) binding inhibition; PABP-poly(A) RNA binding, fluorescence polarization; calls only at 35 µM; 1% of 290,000 active; AID 2014;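 note: calls also rest on retests at 20 µM and on dose response follow-up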
Hits are given with their value; n = inactive; u = inconclusive; x = not tested or not shown; + = active, no number; ! = a repeat was not active; [ ] = remark or other dose. Unless noted, the rule behind the calls is not given here.

SMILES	eIF4E-4G inh	MLLE-PAM2 inh	eIF4H FP inh	PABP polyA inh
CCC1c2ccc(C)n2CCN1C(=O)Nc1ccccc1C(=O)OC (configuration not stated)	n	n	n	+
Cc1onc(-c2c(F)cccc2Cl)c1C(=O)Oc1ccccc1	x	n	x	x
CCCCN1C(=O)C(CC(=O)NCc2ccco2)CC(C(=O)N(C(C)C)C(C)C)=C1C (configuration not stated)	x	n	x	x
O=C(O)CNC(=O)/C(=C/c1ccco1)NC(=O)/C=C/c1ccccc1	n	n	53.2	+
COC(=O)C1=C(C(=O)OC)C(c2ccccc2O)c2sc(=O)[nH]c2S1 (configuration not stated)	n	45.5	n	n
CCC1=C/C(=C/N(C)c2ccccc2)C(=O)S1	n	n	53	+
O=C1OC2(CCCC2)OC(=O)C1=Cc1c[nH]c2ccccc12	n	n	u	+
COc1ccccc1CNc1nc(NCc2ccc3occc3c2)c2sccc2n1	x	n	x	x
COc1ccc(NC(=O)C2(C)CCN2CC2CCCCC2)cc1OC (configuration not stated)	x	n	x	x
N=C1/C(=C\c2ccc(-c3ccc(C(=O)O)cc3)o2)C(=O)N=C2SC=C(c3ccccc3)N12	64.5	n	69.5	n
COc1cccc(C(=O)CN2CCN(S(=O)(=O)c3cccc([N+](=O)[O-])c3)CC2)c1	n	n	n	n
Cc1cc(=O)oc2cc(OCc3ccc(C(=O)OCC(=O)N(C)C4CCS(=O)(=O)C4)cc3)ccc12 (configuration not stated)	n	n	n	n
COc1ccc(/C=N/NC(=O)c2nn(-c3ccc(Cl)cc3)c(=O)c3c(N)scc23)cc1	n	n	n	n
O=C(NC(=S)Nc1ccc(Oc2ccccc2)cc1)c1ccc(Cl)cc1	n	41	n	n
O=C(/C=C/c1ccco1)NC(=S)Nc1ccc(N2CCCC2)cc1	n	36	93	+
COc1ccc(-c2cc(NC=O)c3ncc(-c4cccc(C(=O)N(C)C)c4)n3c2)cn1	x	n	x	x
Cc1cc(Nc2ccc(Cl)cc2)nc(N)n1	n	n	n	n
NC1=NC(=O)/C(=C\c2ccc(O)c([N+](=O)[O-])c2)S1	n	n	n	n
CN1C2C=C3C(C#N)=C(N)C(C#N)(C#N)[C@@H](c4cccs4)C3C1CC2 (some centres not stated)	n	n	59	+
CCc1cc(C(=O)Cc2cnn(-c3ccccc3)c2)c(O)cc1O	n	n	n	n
CN(C)CCOC(c1ccccc1)c1ccccc1	n	n	1.6!	n
CCOC(=O)C1=C(c2ccccc2)NC(N)=NC1c1ccc(OCc2ccc(Cl)cc2)c(OC)c1 (configuration not stated)	37	n	n	n
Cc1cccc(C(=O)N2CCC(C)(C(=O)NS(=O)(=O)C3CC3)C2)c1C (configuration not stated)	x	n	x	x
O=c1[nH]c2ccc(NC(=S)Nc3ccccc3Cl)cc2[nH]1	n	38	n	n
S=c1[nH]nc(-c2cccnc2)n1/N=C/C=C/c1ccco1	n	n	96.5	n
SMILES	eIF4E-4G inh	MLLE-PAM2 inh	eIF4H FP inh	PABP polyA inh
N#C/C(=C/c1ccc(N2CCCCC2)o1)C(=O)Nc1ccc(Cl)cc1	n	n	127	n
CCOc1ccc2[nH]c(=O)c(C(c3nnnn3Cc3ccco3)N3CCCC(C)C3)cc2c1 (configuration not stated)	n	n	30	n
Cc1ccc(-n2ncc(-c3n[nH]c(=S)o3)c2N)cc1C	x	n	x	x
CCOC(=O)C1CCN(C(=O)c2ccc3c(=O)n4nc(Nc5ccccc5)sc4nc3c2)CC1	x	n	x	x
COc1cc(C(=O)NCc2ccc(C(=O)NCC(OC)OC)cc2)cc(OC)c1OC	63	n	n	n
N#C/C(=C/c1ccccc1OCc1ccc(F)cc1)c1ccc(C(=O)O)cc1	x	n	n	+
C=CCn1c(SCC(C)=O)nc2scc(-c3ccco3)c2c1=O	x	n	67	+
CCOC(=O)CC1(C)c2nc(NC(C)=O)sc2Cc2sc(NC(C)=O)nc21	x	n	x	x
Cc1cc2ccccc2n1CCNC(=O)COc1ccccc1	n	n	n	+
O=C1c2ccccc2-c2onc3c(N4CCN(CCO)CC4)cc(N4CCN(C(=O)c5ccco5)CC4)c1c23	x	n	83	+
O=C(N/N=C/c1cn(Cc2cccc(F)c2)c2ccccc12)c1cc(O)cc(O)c1	x	n	99.8	+
Cc1ccc(C(=O)NC(=S)NNS(=O)(=O)c2ccccc2)cc1	n	41	n	n
CCOC(=O)C1=C[C@@H](C(C)C)N(S(=O)(=O)c2ccc(C)cc2)[C@H]1c1ccc(C(C)C)cc1	x	n	x	x
Cc1onc(-c2c(F)cccc2Cl)c1C(=O)NC1CC1	x	n	n	n
O=C1NC(Cc2ccccc2)c2nc3ccc(F)cc3c(=O)n2-c2ncccc21 (configuration not stated)	x	n	x	x
NC(=S)N=Nc1c(O)[nH]c2c(Cl)cc(Cl)cc12	x	45.2	x	x
CCCn1c(C)cc(C(=O)CN2C(=O)c3cccc(N)c3C2=O)c1C	n	n	85.4	+
CCCCN(C(=O)c1cccc(S(=O)(=O)N2CCOCC2)c1)c1c(N)n(CCC)c(=O)[nH]c1=O	n	n	n	+
O=C(NC1CCCCCCC1)c1ccc2c(c1)OCO2	32	n	n	n
CC1(C(=O)NCCC#N)CCN1C(=O)c1ccccc1CCc1ccccc1 (configuration not stated)	x	n	x	x
COc1ccc(CN(C)C(=O)c2sccc2-c2ccccc2)c(OC)c1	x	n	n	n
CC(=O)Oc1cccc2c1C(=O)c1c(OC(C)=O)cc(C(=O)O)cc1C2=O	n	n	u	n
Nc1c(Br)cc(Br)c2c1[nH]c(=O)c1ccccc12	x	n	x	x
O=C(CC(Sc1ccccc1)c1cccs1)c1ccco1 (configuration not stated)	n	37	n	n
c1ccc(SC23CC4CC(CC(C4)C2)C3)nc1	x	n	x	x
SMILES	eIF4E-4G inh	MLLE-PAM2 inh	eIF4H FP inh	PABP polyA inh
CN(C)CCOC(c1ccccc1)c1ccccc1 (tested in a mixture with another compound)	n	n	n	n
C[C@@H]1CN([C@@H](C)CO)C(=O)CCCn2nncc2CO[C@H]1CN(C)Cc1cccc(O)c1	x	n	x	x
CCN1C(=O)N2C[C@H]3CON(C)[C@H]3C[C@H]2c2ccccc21	x	n	x	x
C=C(C)Cn1c2ccc(NC(=O)CCc3cccnc3)cc2c(=O)n1C	x	n	x	x
Cc1c(C(=O)O)[nH]c2c1C(=O)CC(c1ccccc1)C2 (configuration not stated)	n	n	n	n
Cn1c(SCC(=O)N/N=C/C=C\c2ccco2)nc2ccccc21	n	n	90	+
O=C(NC(NC(=S)Nc1c(Cl)cc(Cl)cc1Cl)C(Cl)(Cl)Cl)OCc1ccccc1 (configuration not stated)	n	38.8	n	n
O=C1N(C2CCCC2)C[C@@H]2C[C@@H](c3cn[nH]c3-c3ccc(Cl)cc3)N3CCC[C@@]123	n	n	n	+
COc1ccc(-c2csc(NNC3=NCCCCC3)n2)cc1	n	x	n	n
CNC(=O)OCc1snc(-c2ccccc2)c1COC(=O)NC	x	n	x	x
CC1(C)OC2CC3C4CCC5=CC(=O)C=CC5(C)C4(F)C(O)CC3(C)C2(C(=O)CO)O1 (configuration not stated)	x	n	x	x
CC(C)c1nnc(NC(=O)C2CCCO2)s1 (configuration not stated)	n	n	n	n
